Only some compounds are listed: those with a hit (about 4.3% of all), similar ones and a draw of the others.
Wnt bcat act = activates Wnt/beta-catenin signaling in a reporter cell assay | activator, plate reader | activation, % at 9.35 µM | 1.2% of 300,000 active; in the data active = activation above about 30%, passing the limit was not always enough; inconclusive = no clear call, values can overlap the other calls;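 also: 0% = neutral control wells and 100% = positive control wells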
HSF1 inh = HSF1 inhibition; NIH3T3-HGL HSE-luciferase, MG132-induced, luminescence 8 h; stronger effect = lower value; activity change, negative = inhibition, % at 7.5 µM (by protocol); 0.77% of 300,000 active; AID 2098;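 active = more than half of replicate wells show activity change below -50%, luminescence cut by over half; inconclusive = some wells, but at most half, below -50%; inactive = no replicate well below -50%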;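 also: luciferase reports HSF-1 transcriptional activity via heat shock element; 0% = median of DMSO wells and -100% = zero luminescence signal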
SMARCA2 act = SMARCA2 function activation, primary screen; 1% of 370,000 active; MG213 cells, MMTV-luciferase reporter, dexamethasone, overnight; activation, % at 9.1 µM; in the data active = activation above about 7.8%;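 also: 0% = vehicle wells and 100% = reference activator wells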
esBAF inh = blocks esBAF chromatin remodeling in mouse ES cells; Bmi1-luciferase knock-in reporter, 24 h; 100% = twice the neutral-well signal; reporter increase, % at 12.5 µM; 2% of 350,000 active; in the data active = activation above about 40%; inconclusive = no clear call, values can overlap the other calls;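 also: 0% = median of the plate's neutral control wells and 100% = double that signal; a rise in the Bmi1 reporter signal indicates esBAF inhibition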
HSF-1 act = increases HSF-1 driven luciferase reporter signal. activation, % at 9 µM. NIH3T3-HGL HSF-1 luciferase reporter, MG132, 8 h; 100% = twice DMSO control signal. 1.7% of 300,000 active;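 active = mean replicate activation of at least 50% with a set share of replicates each reaching 50%; inconclusive = only one of those two conditions met; inactive = mean below 50% and too few replicates reaching it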;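 also: 0% = median of the neutral control wells and 100% = twice that signal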
MITF TRPM1 HTS = increases MITF-driven TRPM1 promoter luciferase signal; SK-MEL-5 TRPM1-promoter luciferase, 24 h; % of positive control, neutral wells = 0; activation, % at 12.5 µM; 0.75% of 300,000 active; AID 588334;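 active = mean activation of at least 80% with every replicate also reaching 80%; inconclusive = mean reaches 80% but some replicate falls short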;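 also: 0% = neutral control wells and 100% = parthenolide positive control wells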
Starred values were filed as active, the others as inactive; ? = inconclusive; . = not tested or not shown.

SMILES	Wnt bcat act	HSF1 inh	SMARCA2 act	esBAF inh	HSF-1 act	MITF TRPM1 HTS
Cc1nn(C)cc1/C=C/C(=O)c1ccccc1	.	4	1	17	25	39
Cc1ccc2nc(=O)c(NNc3ccccc3)cnc2c1	?	13	2	.	22	72
COc1ccc(NC(=O)Nc2ccc3c(c2)C(=O)N([C@@H](C)CO)C[C@@H](C)[C@@H](CN(C)Cc2ccccc2)O3)cc1	.	.	.	4	.	.
COc1ccc(C(=O)Nc2cc(OC)nc(OC)n2)cc1	.	22	8	24	22	92*
C[C@H]1CN([C@@H](C)CO)C(=O)c2cc(NC(=O)Nc3ccc(F)cc3)ccc2O[C@@H]1CN(C)C(=O)Nc1ccccc1	.	.	.	0	.	.
NS(=O)(=O)OCC1CCCCC1	-1	-6	-1	-3	-9	-4
Cc1cccc(N2CCN(Cc3nc(-c4ccccc4Cl)oc3C)CC2)n1	2	-60*	-1	.	-70	-4
CN1C(=O)c2cc(NC(=O)C3CCOCC3)ccc2OC[C@H]2O[C@H](CC(=O)NCC3CCCCC3)CC[C@H]21	.	.	.	-2	.	.
Oc1c(/C=N/c2ccccn2)sc2ccccc12	52*	12	1	?	17	16
CC(C)Oc1ccc(CNC(=O)Oc2ccccc2)cc1	-1	24	1	-3	34	92*
CCCNC(=O)[C@H]1[C@H](CO)[C@H]2Cn3c(ccc(-c4cccnc4)c3=O)[C@H]2N1C(=O)c1ccccc1F	.	.	.	3	.	.
CCN1CCN(Cc2ccc(NC(=O)c3ccc(C)c(NC(=O)c4cccc5[nH]ccc45)c3)cc2C(F)(F)F)CC1	-6	-55*	-2	3	-62	-3
Cc1ccn2cc(CSc3ccccc3)nc2c1	.	42	7	1	53*	61
CCCc1ccc(OCc2ccc(C(=O)N3CCN(c4ccccn4)CC3)o2)c(OC)c1	.	16	2	45*	33	16
Cc1ccccc1Nc1nn2c(=O)c3ccccc3nc2s1	35*	24	2	38	41	43
COc1ccccc1NC(=O)c1oc2ccccc2c1NC(=O)c1cc(OC)c(OC)c(OC)c1	-4	2	2	6	-11	-14
CN1CCN(C(=O)C[C@H]2C[C@H]3c4cc(NC(=O)Nc5ccccc5)ccc4O[C@H]3[C@@H](CO)O2)CC1	.	.	.	-9	.	.
Cc1ccc2nc(-c3cccc(Br)c3)c(Cc3cccc(Cl)c3)n2c1	36*	.	2	?	.	.
CCCNC(=O)Nc1ccc2c(c1)OC[C@@H](C)N(CCC)C[C@H](C)[C@H](OC)CN(C)C2=O	.	.	.	2	.	.
CCOC(=O)c1sc(=NC(=O)c2c(F)cccc2F)n(C)c1C	13	10	0	54*	20	50
O=c1nc(/C=C/c2ccc(O)c(O)c2)oc2ccccc12	.	19	.	-11	28	82*
COc1ccc(-c2nnc(SCC(=O)N3CCCC3)o2)cc1	9	14	6	45*	7	36
O=C(c1cc2cc(Br)ccc2o1)N1CCCC1	7	6	3	39*	24	16
CCn1c(C)nc2cc(C(=O)N/N=C/c3ccccc3)ccc21	-1	9	3	43*	20	45
C[C@@H]1CN([C@H](C)CO)C(=O)c2cc(NC(=O)Nc3ccc(F)cc3)ccc2O[C@@H](C)CCCCO[C@H]1CN(C)C(=O)Nc1ccc(F)cc1	.	.	.	12	.	.
SMILES	Wnt bcat act	HSF1 inh	SMARCA2 act	esBAF inh	HSF-1 act	MITF TRPM1 HTS
CCCCN1/C(=C/c2ccc3ccccc3[n+]2CC)Sc2ccccc21	.	11	.	.	57*	-68
CN1c2ccc(Br)cc2[C@@H]2[C@@H](CCN2S(=O)(=O)c2cccc(F)c2)[C@H]1CO	.	.	.	4	.	.
CCOc1cc(/C=C/C(=O)c2ccc3c(c2)OCCO3)ccc1OCC(=O)N(C)C	-1	53	-3	3	68*	.
O=C(NCCc1ccccc1)c1cccc([N+](=O)[O-])c1	.	22	2	56*	24	94*
COc1ccc(C)cc1N=Nc1ccc(O)c2ncccc12	-6	-19	-3	.	-30	-69
O=c1c(Cl)c(N2CCCCC2)cnn1-c1nc2ccccc2[nH]1	.	-34	0	.	-44	.
COc1ccc(NC(=O)CSc2nc(SC)ns2)cc1	?	24	2	56*	27	108*

Screening results deposited in PubChem BioAssay by several laboratories.
